Results published in ChEMBL document CHEMBL4513134, “CO-ADD screening of University of Queensland (Australia) compounds” (2021).
Results with a measured potency or affinity are listed apart.

Columns and labels:
Staphylococcus aureus = conditions: Concentration 32 ug.mL-1; ASSAY_TEST Inhibition of Bacterial Growth; detection method Absorption (OD600); MEDIA CAMHB; plate type 384well; NBS; CORNING #3640; time 18 hr
Escherichia coli = conditions: Concentration 32 ug.mL-1; ASSAY_TEST Inhibition of Bacterial Growth; detection method Absorption (OD600); MEDIA CAMHB; plate type 384well; NBS; CORNING #3640; time 18 hr

Row | Structure (SMILES) | Inhibition (Staphylococcus aureus) [%] | Inhibition (Escherichia coli) [%]
1 | Cc1ccc(CCNC(=O)c2ncc([N+](=O)[O-])n2C)cc1 | 48.13 | 11.97
2 | Cn1c([N+](=O)[O-])cnc1C(=O)NCc1ccccn1.O=C(O)C(F)(F)F | 45.26 | -0.31
3 | CN(C)C(=O)c1ncc([N+](=O)[O-])n1C | 42.28 | 6.99
4 | Cn1c([N+](=O)[O-])cnc1C(=O)NCc1ccc(OC(F)(F)F)cc1 | 35.57 | 3.65
5 | Cn1c([N+](=O)[O-])cnc1C(=O)NCc1cccc(OC(F)(F)F)c1 | 39.06 | 5.07
6 | CC(NC(=O)c1ncc([N+](=O)[O-])n1C)c1ccc(F)cc1 (stereo not given) | 34.68 | 2.11
7 | Cn1c([N+](=O)[O-])cnc1C(=O)NCc1ccc(F)cc1 | 28.26 | 3.69
8 | Cn1c([N+](=O)[O-])cnc1C(=O)NC1CC1 | -13.42 | -3.03
9 | Cn1c([N+](=O)[O-])cnc1C(=O)N1CCCC1 | 47.23 | 5.01
10 | Cn1c([N+](=O)[O-])cnc1C(=O)N1CCOCC1 | 46.51 | 8.52
